Most compounds without a hit are left out; they make up all but 10% or so of the library.
HP1b chromo inh – HP1-beta chromodomain-methylated histone interaction inhibition; Potency, µM (series often up to 114 µM), without a hit: at the top dose activity change, negative = inhibition, usual class: inhibitors; hit rate 0.56% among 390,000; AID 540317; P83916; AlphaScreen HP1-beta / biotin-H3K9me3 peptide binding; also: potency is read from the fitted curve at half-maximal effect; nearly all actives have a fitted effect of over 70% in size
Target sequence (P83916 whole entry, looked up): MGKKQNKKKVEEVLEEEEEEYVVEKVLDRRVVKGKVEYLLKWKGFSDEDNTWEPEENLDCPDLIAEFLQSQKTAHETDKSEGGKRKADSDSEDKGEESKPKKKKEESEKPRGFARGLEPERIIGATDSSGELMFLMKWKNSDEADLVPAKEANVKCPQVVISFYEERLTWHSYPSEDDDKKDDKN
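AlphaScreen: HP1-beta (50 nM) preformed 30 min with biotin-H3(1-18)K9me3 peptide (50 nM) in PBS pH 7.4, 0.01% Tween-20. Compound added for 30 min at RT, then streptavidin donor/nickel chelate acceptor beads (10 ug/mL) for 30 min.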
CtBP-E1A blk – CtBP/E1A binding inhibition; AlphaScreen GST-E1A/His-CtBP binding, 1536-well; hits give low values; activity change, % (test concentration not listed); hit rate 0.49% among 340,000; in the data active = activity change below about -65%; inconclusive = mostly about -30% to -63%; also: % is scaled to controls: 0 for no effect and ±100 for the full control effect
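In 5 uL wells, 23 nL compound meets equimolar GST-E1A and His-CtBP (5X stock 125 nM each) for 2 h, 37 °C. Beads (5X, 50 ug/mL) then 1 h, 37 °C, dark.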
Six1-Eya2 blk – Six1/Eya2 interaction inhibition. AID 651725. activity change, % (test concentration not listed). AlphaScreen GST-Six1/His-Eya2 binding, biochemical; hits give low values. hit rate 0.56% among 360,000; in the data active = activity change below about -65%; inconclusive = mostly about -30% to -63%; also: % is scaled to controls: 0 for no effect and ±100 for the full control effect
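AlphaScreen luminescence read after one hour at 37 °C in darkness. Pin-transferred compounds met GST-Six1 and His-Eya2 protein (5X stock 250 nM/500 nM) plus glutathione donor and Ni-chelate acceptor beads (5X, 50 ug/mL).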
BAZ2B inh – blocks human BAZ2B | Q9UIF8 | AlphaScreen BAZ2B-H3K14Ac peptide displacement | Potency, µM (titrated, usually from 114 µM), without a hit: at the top dose activity change, negative = inhibition, actives largely listed as inhibitors | hit rate 4.4% among 360,000 | AID 504333; also: potency is read from the fitted curve at half-maximal effect; % is scaled to controls: 0 for no effect and ±100 for the full control effect; nearly all actives have a fitted effect of over 60% in size
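Complex of BAZ2B and biotin-H3K14Ac (50 nM apiece) forms over 30 min at RT, then faces library compounds up to 110 uM for another 30 min; AlphaScreen beads added, 20 min dark incubation, luminescence read.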
G9a inh – blocks human histone lysine methyltransferase G9a; Q96KQ7; hit rate 8.8% among 350,000; G9a H3K9 monomethylation, AlphaScreen, 2 h; AID 504332; Potency, µM (highest dose often 102 µM), for the others: at the top dose activity, negative = inhibition, most hits filed as inhibitors; also: potency is read from the fitted curve at half-maximal effect; % is scaled to controls: 0 for no effect and ±100 for the full control effect; nearly all actives have a fitted effect of over 75% in size
Target sequence (Q96KQ7 913-1193 limits assumed): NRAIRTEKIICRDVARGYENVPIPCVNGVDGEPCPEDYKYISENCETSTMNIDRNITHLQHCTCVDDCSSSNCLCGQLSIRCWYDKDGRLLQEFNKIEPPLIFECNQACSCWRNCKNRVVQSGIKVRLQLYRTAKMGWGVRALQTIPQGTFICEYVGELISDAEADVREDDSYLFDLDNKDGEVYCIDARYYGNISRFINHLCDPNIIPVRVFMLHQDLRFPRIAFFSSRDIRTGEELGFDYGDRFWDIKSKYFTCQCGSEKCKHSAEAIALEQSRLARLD
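G9a (20 nM) preincubated 15 min RT with compounds, then 500 nM biotinylated H3K9 peptide and 20 uM SAM added; 2 h RT reaction. Monomethyl-H3K9 product detected by AlphaScreen with anti-H3K9me1 antibody, streptavidin donor and anti-rabbit IgG acceptor beads.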
JMJD2A Tudor – JMJD2A Tudor domain (human) inhibition; O75164; AlphaScreen JMJD2A-Tudor / H3K4me3 peptide binding; Potency, µM (series often up to 114 µM), for the others: at the top dose activity change, negative = inhibition, usual class: inhibitors; hit rate 4.4% among 390,000; AID 504339; also: potency is read from the fitted curve at half-maximal effect; % is scaled to controls: 0 for no effect and ±100 for the full control effect; nearly all actives have a fitted effect of over 50% in size
An asterisk follows results filed as active; ? = inconclusive; . = not tested or not shown; ! = a repeat was not active; [ ] = dose if it differs, or a comment. Unless noted, calls follow the shape of the dose curve; as a rule, active = well fitted inhibition curve with a large enough effect; inconclusive = small, poorly fitted or top-dose-only effect; inactive = no such curve, though single readings can be large or run the other way.

SMILES	HP1b chromo inh	CtBP-E1A blk	Six1-Eya2 blk	BAZ2B inh	G9a inh	JMJD2A Tudor
COc1ccc(C(CNC(=O)C(=O)Nc2ccc3c(c2)OCO3)N2CCN(C)CC2)cc1 (configuration not stated)	19%	6	-1	10%	-26%[59 µM]	-6%
CC1(C)CC(=O)C(C(C2=C(O)CC(C)(C)CC2=O)c2cccnc2)C(=O)C1 (configuration not stated)	61%	3	2	28%	50µM*	-17%
CCOc1ccc(OCC(=O)NCCS(=O)(=O)N2CCN(c3cccc(Cl)c3)CC2)cc1	5%	.	.	-3%	-4%[59 µM]	-9%
CCCCn1nnnc1SCC(=O)Nc1ccc(N(C)C)cc1	-16%	-6	-7	-38%	45µM*	?
Cc1nn(Cc2ccccc2)c(C)c1NC(=O)CCCn1nc([N+](=O)[O-])c(Cl)c1C	13%	-5	12	8%	22%	40µM*
CCN(CC)c1cc2c(cc1F)c(=O)c(S(=O)(=O)c1ccc(C)cc1)cn2Cc1ccc(F)cc1	41%	.	.	2%	0%[59 µM]	5%
CC1CC(=O)NN1C(=O)c1ccccc1 (configuration not stated)	-17%	-2	4	79µM*	79µM*	28µM*
Cc1ccc(NC(=S)/C(=C(\[O-])c2ccc(F)cc2)[n+]2ccccc2)cc1	?	3	-1	?	13µM*	?
CCN1C(c2ccccc2)=C(c2ccccc2)S/C1=C/C=C1\SC(=S)N(C)C1=O	11µM*	?	?	2.5µM*	5.6µM*	8.9µM*
CN1CCN(C(=S)c2ccc(-c3cc(Cl)ccc3Cl)o2)CC1	?	.	-11	28µM*	32µM*	35µM*
Cc1ccc2nc(SCC(=O)Nc3ccc(C(N)=O)cc3)[nH]c2c1	?	-2	-7	16%	40µM*	-12%
COc1cc2ncc(C(=O)c3ccc(C)cc3)c(N3CCCCC3)c2cc1OC	-11%	.	.	?	8.9µM*	56µM*
O=C1CCc2cc(S(=O)(=O)Nc3ccc4c(c3)CCC4)ccc2N1	.	.	.	.	.	-11%
O=C(O)c1cccc(NC(=O)c2ccc3c(c2)C(=O)N(c2ccccc2)C3=O)c1	12%	9	11	-17%	-1%	-8%
CCn1c2ccccc2c2cc(Nc3cc(C)nc4ncnn34)ccc21	-5%	-6	-1	-30%	45µM*	?
CCN(CC)C(=O)c1cc(-c2ccc(Cl)cc2)on1	7%	.	.	14%	6%[59 µM]	-7%
C=CCC1CCC/C(=N\NS(=O)(=O)c2ccc(C)cc2)C1 (configuration not stated)	37%	0	-13	-4%	25µM*	-6%
Nc1cccc2c(O)cccc12	-5%	-1	-11	.	.	-29%
COCCn1c(=S)[nH]c2cc(C(=O)NC(C)C)ccc2c1=O	32%	7	7	?	11µM*	?
COc1ccc(OC)c(CN2CCN(C(=O)c3ccc(F)cc3)CC2)c1	?	-3	6	?	32µM*	25µM*
Cc1ccc(C(C)C)c(OCCCn2c(=O)oc3ccccc32)c1	188%	.	.	191%	121%[59 µM]	122%
COc1cccc(NC(=O)CN(C)C(=O)c2ccc(Cl)c(S(=O)(=O)N3CCCCCC3)c2)c1	-1%	-26	6	10%	71µM*	-22%
CC(=NNC(=S)SCc1ccccc1)c1ccccn1	-15%	2	0	.	.	20µM*
Clc1cc2cccnc2c2ncccc12	22%	-96*	-67*	3.5µM*	?	-7%
Cc1ccc(NC(=O)c2ccc3ncsc3c2)cc1S(=O)(=O)N(C)C	.	.	.	56µM*	?	.
SMILES	HP1b chromo inh	CtBP-E1A blk	Six1-Eya2 blk	BAZ2B inh	G9a inh	JMJD2A Tudor
O=C(Nc1ccc(Cl)cc1Cl)c1cccc(N2C(=O)C=CC2=O)c1	?	-25	6	4%	?	3.2µM*
Cc1ccc(Cl)cc1NC(=O)N1CCC(CN2CCCCCC2)CC1	26%	.	.	3%	-23%[59 µM]	-3%
O=C(NCCc1ccc(Cl)cc1)c1c2c(nc3ccccc13)C(=O)N(C1CCCCC1)C2	32%	.	.	-4%	13%[59 µM]	-8%
Cc1ccc(-n2nc3c(c2NC(=O)c2ccc(Br)o2)CSC3)c(C)c1	18%	8	-2	-8%	40µM*	-13%
Cc1ccccc1Cn1ccc(NC(=O)c2cc3ncc(Br)cn3n2)n1	33%	.	9	50µM*	-37%	-11%
CN(CCC1CCOCC1)C(=O)CC1C(=O)NCCN1Cc1c(F)cccc1Cl (configuration not stated)	29%	-1	1	-19%	40µM*	-9%
COc1ccc(Nc2oc(COc3ccc(C)cc3)nc2C#N)cc1	-35%	-9	-20	?	?	89µM*
Cc1ccc(S(=O)(=O)c2cnc(SCC(=O)Nc3ccc4c(c3)OCCO4)[nH]c2=O)cc1	35%	.	.	-7%	5%[59 µM]	-11%
Cc1cc(NCCCn2ccnc2)n2nc(-c3ccc(Cl)cc3)cc2n1	4%	-7	-15	45µM*	.	?
CCc1ccccc1NC(=O)CCS(=O)(=O)c1ccc(C)cc1	27%	1	-6	12%	13%[2.33 µM]	-4%
CC(=O)c1ccc(NC(=O)Cn2c(=O)oc3cc(S(=O)(=O)N4CCCCC4)ccc32)cc1	35%	.	.	5%	7%[59 µM]	-3%
Cc1cccc(C)c1-n1ncc(C(=O)N2CCN(c3ccccn3)CC2)c1C1CCN(C(=O)OC(C)(C)C)CC1	15%	.	.	-4%[57.1 µM]	-33%[59 µM]	-18%
Cc1ccc(C)c(N2CCN(C(=O)c3cc(C)nc4c3c(C)nn4-c3cccc(F)c3)CC2)c1	61%	.	.	40%[57.1 µM]	1%[59 µM]	-4%
C#CCOCCOCCOCCNc1nc(N2CCN(C(=O)[C@H](CCCCN)n3cc([C@@H](N)C(C)CC)nn3)CC2)nc(N2CCN(C(=O)[C@H](Cc3cc4ccccc4[nH]3)n3cc([C@@H](N)C(C)CC)nn3)CC2)n1 (some centres not stated)	-19%	-7	-4	.	.	50µM*
CC(=O)Nc1ccc(S(=O)(=O)NCc2ccc3c(c2)CCN3C(C)=O)cc1	53%[57 µM]	.	.	3%	6%[59 µM]	-9%
O=S(=O)(c1ccc2[nH]c3c(c2c1)CCCC3)N1CCCCC1	47%	.	?	25µM*	.	0%
OCCNCCSc1ccc(Cl)cc1	-27%	.	0	56µM*	50µM*	22µM*
Cc1ccc(-c2nnc(Nc3cccc(Cl)c3)c3ccccc23)cc1S(=O)(=O)N1CCN(C)CC1	6%	.	.	?	7.9µM*	?
O=C(CCC1N=C2c3ccccc3N=C(SCc3cccc(F)c3)N2C1=O)NCc1cccs1 (configuration not stated)	-2%	.	.	-6%	-2%[59 µM]	79µM*
COc1ccc(-c2cc(C(F)(F)F)n3nc(C(=O)Nc4sc5c(c4C#N)CCC(C)C5)cc3n2)cc1OC (configuration not stated)	60%	.	.	3%	-2%[59 µM]	-2%
Fc1ccc2[nH]c3c(c2c1)CN(C(=S)NCc1ccccc1)CC3	-18%	-5	-18	56µM*	.	?
